According to PubChem BioAssay (EPA / NIEHS):
Values joined by “and” are separate entries in the source; they are usually repeats but may differ in a detail not shown here. Equal values may be shown once. Results filed as inconclusive are left out. Where a structure was tested more than once in an assay, its records may differ in their call. Active and inactive are the calls of the source. The calls were made as follows: active = hit-call score of the fitted dose curve at least 0.9, where 1 is the maximum; inconclusive = response in the unintended direction; inactive = score below 0.9.

How the values were obtained:
[1] = TOX21_p53_BLA_p2_viability: Viability Assessment in the Tox21 HCT-116 p53 Agonism Beta-lactamase Assay, Phase 2 (AID 2283591);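 also: compound exposure lasted 16 h at 37 °C; actives lower the ATP signal meaning cytotoxicity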
How it was run: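 Cytotoxicity readout: CellTiter-Glo ATP luminescence, 30 min at room temperature, after the beta-lactamase read. Cells were HCT116 exposed 16 h at 37C to compounds pin-transferred at 217-fold dilution from DMSO stocks.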

[2] = target: Cellular tumor antigen p53 (Homo sapiens) (UniProt P04637); assay: TOX21_p53_BLA_p2_ratio: Tox21 HCT-116 p53 Agonism Beta-lactamase Assay, Ratio, Phase 2 (AID 2283592)
How it was run: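 Plated HCT116 p53-bla cells (4000/well) received compound after 5 h, then 16 h at 37C/5% CO2. CCF4-AM added, 2 h RT. Ratio of 460 to 530 nm emission taken as the p53 reporter signal.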

[3] = target: Cellular tumor antigen p53 (Homo sapiens) (UniProt P04637); assay: TOX21_p53_BLA_p3_ratio: Tox21 HCT-116 p53 Agonism Beta-lactamase Assay, Ratio, Phase 3 (AID 2283596)
How it was run: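 Cells were seeded at 4000/well, rested 5 h at 37C, then dosed with DMSO compound solutions (217-fold dilution) for 16 h. CCF4-AM substrate was loaded for 2 h at room temperature, and the 460/530 nm emission ratio was fitted for gain of signal versus DMSO.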

[4] = TOX21_p53_BLA_p4_viability: Viability Assessment in the Tox21 HCT-116 p53 Agonism Beta-lactamase Assay, Phase 4 (AID 2283597);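 also: hits lower the luminescence signal meaning cytotoxicity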
How it was run: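 Readout: ATP luminescence (CellTiter-Glo), measured 30 min after reagent addition at RT. The reagent followed a 2 h CCF4-AM incubation, and the cells had been exposed to compound for 16 h at 37C.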

[5] = target: Cellular tumor antigen p53 (Homo sapiens) (UniProt P04637); assay: TOX21_p53_BLA_p5_ratio: Tox21 HCT-116 p53 Agonism Beta-lactamase Assay, Ratio, Phase 5 (AID 2283599)
How it was run: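 Beta-lactamase reporter ratio (blue 460 nm over green 530 nm, 405 nm excitation) after 2 h CCF4-AM loading, in HCT-116 cells exposed 16 h at 37 C to compounds pinned at 217-fold dilution. Increases relative to DMSO baseline scored.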

[6] = target: Cellular tumor antigen p53 (Homo sapiens) (UniProt P04637); assay: TOX21_p53_BLA_p4_ratio: Tox21 HCT-116 p53 Agonism Beta-lactamase Assay, Ratio, Phase 4 (AID 2283601)
How it was run: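 Signal is the blue/green (460nm/530nm) ratio of cleaved versus uncleaved CCF4-AM substrate, read after 2 h substrate loading. Cells were HCT116 carrying the p53-responsive beta-lactamase reporter, dosed 16 h at 37C, 5% CO2; CellTiter-Glo measured in parallel.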

[7] = TOX21_p53_BLA_p3_viability: Viability Assessment in the Tox21 HCT-116 p53 Agonism Beta-lactamase Assay, Phase 3 (AID 2283593);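 also: cells exposed to compound for 16 h before reading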
How it was run: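 Cellular ATP was quantified by CellTiter-Glo luminescence, read after 30 min at room temperature. Beforehand, HCT116 cells (4000/well) received compound 5 h post-seeding, 217-fold diluted from DMSO, then incubated 16 h at 37C.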

[8] = TOX21_p53_BLA_p5_viability: Viability Assessment in the Tox21 HCT-116 p53 Agonism Beta-lactamase Assay, Phase 5 (AID 2283600)
How it was run: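 Workflow: seed 4000 cells per well, wait 5 h, add compounds (DMSO, 217-fold dilution), incubate 16 h, load CCF4-AM 2 h, add CellTiter-Glo, read luminescence after 30 min.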

[9] = target: Estrogen receptor (Homo sapiens) (UniProt P03372); assay: NVS_NR_hER: NovaScreen (NVS) Nuclear Receptor Binding Assay for human Estrogen Receptor (ER) (AID 2283348)
How it was run: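 Cell-free MCF7-derived ER preparation, specific radioligand displaced by test compound, read by scintillation counting 18 h post-dosing. Duplicate single-point 25 uM screen, then concentration-response confirmation; DMSO baseline.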

Measured: AC50

Sequence of Estrogen receptor (Homo sapiens) (P03372 whole entry, looked up): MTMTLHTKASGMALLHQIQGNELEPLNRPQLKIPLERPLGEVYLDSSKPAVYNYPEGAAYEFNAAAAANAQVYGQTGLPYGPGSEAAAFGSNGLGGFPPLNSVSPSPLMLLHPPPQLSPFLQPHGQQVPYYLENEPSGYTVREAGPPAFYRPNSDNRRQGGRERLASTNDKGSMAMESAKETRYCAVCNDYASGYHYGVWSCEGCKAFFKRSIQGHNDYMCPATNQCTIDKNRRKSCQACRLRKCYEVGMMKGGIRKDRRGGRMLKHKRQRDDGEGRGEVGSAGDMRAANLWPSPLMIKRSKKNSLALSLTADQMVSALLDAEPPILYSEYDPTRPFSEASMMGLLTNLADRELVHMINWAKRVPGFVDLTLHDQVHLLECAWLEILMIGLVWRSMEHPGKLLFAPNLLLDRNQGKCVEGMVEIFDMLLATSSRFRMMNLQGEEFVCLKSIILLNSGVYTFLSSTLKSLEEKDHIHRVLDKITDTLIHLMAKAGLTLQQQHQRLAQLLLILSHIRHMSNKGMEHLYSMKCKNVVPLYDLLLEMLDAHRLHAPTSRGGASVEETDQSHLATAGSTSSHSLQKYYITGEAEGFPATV
Sequence of Cellular tumor antigen p53 (Homo sapiens) (P04637 whole entry, looked up): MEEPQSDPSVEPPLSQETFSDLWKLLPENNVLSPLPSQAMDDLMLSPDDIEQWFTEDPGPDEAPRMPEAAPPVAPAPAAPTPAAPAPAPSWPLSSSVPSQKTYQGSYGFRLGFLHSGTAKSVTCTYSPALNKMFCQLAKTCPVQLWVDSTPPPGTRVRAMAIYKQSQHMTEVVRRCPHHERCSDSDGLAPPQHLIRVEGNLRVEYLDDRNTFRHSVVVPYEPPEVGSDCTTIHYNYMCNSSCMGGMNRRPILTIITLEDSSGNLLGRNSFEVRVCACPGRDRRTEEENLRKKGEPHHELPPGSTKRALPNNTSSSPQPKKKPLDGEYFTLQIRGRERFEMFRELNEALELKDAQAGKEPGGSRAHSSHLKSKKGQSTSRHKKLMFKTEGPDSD

CCCCCCCCCCCCCCCCCCOCC(COP(=O)([O-])OCC[N+](C)(C)C)OC (stereo not drawn)
active: [1] 36.3 µM | [2] 43.6 µM

C[C@H](CCC(=O)O)[C@H]1CC[C@H]2[C@@H]3[C@H](O)C[C@@H]4C[C@H](O)CC[C@]4(C)[C@H]3CC[C@]12C
active: [1] 78.5 µM | [4] 87.1 µM
inactive: [1] | [2] | [3] | [4] | [5] | [6]

CCC(=O)C(=O)CC
not listed: [9]
inactive: all other assays above

O=S(=O)(O)c1cc(Cl)c(Cl)cc1Cl
inactive: [9] | [1] | [4] | [5]

COC(=O)CCC(=O)O
inactive: [1]

CCCCCCCCOCCCN
not listed: [7]
inactive: all other assays above

Cc1cc(Br)ccc1NC(=O)CCl
active: [1] 69.3 µM | [2] 23.2 µM | [7] 46.1 µM | [3] 13.3 µM | [4] 58.3 µM | [5] 13.3 µM | [8] 46.1 µM | [6] 25.3 µM
inactive: [9]

C=C1CC[C@H](O)C/C1=C/C=C1\CCC[C@]2(C)[C@@H]([C@H](C)CCCC(C)C)CC[C@@H]12
active: [1] 77.7 µM | [7] 63.2 µM and 34.4 µM | [4] 45.7 µM and 37.2 µM | [8] 73.6 µM | [6] 76.7 µM
inactive: [1] | [2] | [3] | [5] | [8] | [6]

Oc1c(I)cc(Cl)c2cccnc12
inactive: [1] | [2] | [7] | [3] | [5] | [8] | [6]
active: [1] 8.67 µM | [2] 7.99 µM | [7] 12.7 µM | [4] 4.52 µM and 18.6 µM | [5] 7.84 µM

CCCCCCCCCCCCN(CCO)CCO
active: [1] 69.7 µM | [2] 46.9 µM | [7] 64.3 µM | [3] 49.2 µM | [4] 53.4 µM | [5] 75.6 µM | [8] 59.3 µM | [6] 69.1 µM

O=C(OCCOCCO)c1ccccc1Nc1cccc(C(F)(F)F)c1
inactive: [1] | [2]

CCN(Cc1cccc(S(=O)(=O)O)c1)c1ccccc1
inactive: [9] | [1] | [4] | [5] | [8]

CCN(CC)CCOC(=O)C(c1ccccc1)c1ccccc1
inactive: [1]

Oc1cccc(O)c1O
inactive: [1] | [2] | [7] | [3] | [4] | [5] | [8] | [6]
active: [2] 75.6 µM

CCO[Si](C)(CCCOCC1CO1)OCC (stereo not drawn)
not listed: [6] | [8] | [9]
inactive: all other assays above

OCc1cc(C(O)CNCCCCCCOCCCCc2ccccc2)ccc1O (stereo not drawn)
active: [4] 28.2 µM
inactive: [1] | [2] | [7] | [3] | [4] | [5] | [8] | [6]

CON=C1C[C@]2(C[C@@H]3C[C@@H](C/C=C(\C)C[C@@H](C)/C=C/C=C4\CO[C@@H]5[C@H](O)C(C)=C[C@@H](C(=O)O3)[C@]45O)O2)O[C@H](/C(C)=C/C(C)C)[C@H]1C
active: [1] 8.61 µM and 8.38 µM | [2] 21 µM | [7] 17.2 µM and 13.8 µM | [3] 35.2 µM and 21.3 µM | [4] 9.09 µM and 8.73 µM | [5] 22 µM | [8] 17.3 µM and 10.7 µM | [6] 18.8 µM
inactive: [2] | [5] | [6]

O=C(O)c1ccc(S(=O)(=O)N(Cl)Cl)cc1
active: [2] 64.5 µM
inactive: [1] | [2] | [7] | [3] | [4] | [5] | [8] | [6]

O=[N+]([O-])c1cccc(C(F)(F)F)c1
inactive: [1] | [2] | [7] | [3]

CSc1ccc2c(c1)N(CCC1CCCCN1C)c1ccccc1S2 (stereo not drawn)
inactive: [7] | [3]
active: [1] 37 µM and 75.4 µM | [2] 43.6 µM and 79 µM | [7] 73 µM | [4] 35.8 µM and 59.3 µM | [5] 43.3 µM and 86 µM | [8] 43.8 µM and 85.2 µM

CC1=CC(=C(c2ccc(N)cc2)c2ccc(N)cc2)C=CC1=N
inactive: [1] | [2] | [7] | [3] | [4] | [5] | [8] | [6]
active: [2] 19.9 µM

COC1=C(OC)C(=O)C(C/C=C(\C)CC/C=C(\C)CC/C=C(\C)CC/C=C(\C)CC/C=C(\C)CC/C=C(\C)CC/C=C(\C)CC/C=C(\C)CC/C=C(\C)CCC=C(C)C)=C(C)C1=O
active: [3] 42.8 µM
inactive: [1] | [2] | [7] | [3] | [4] | [5] | [8] | [6]

CC(C)[C@H](N)C(=O)OCCOCn1cnc2c(=O)[nH]c(N)nc21
inactive: [1] | [2] | [7] | [3] | [4]

CCOc1cccc(N)c1
inactive: [1] | [2] | [7]

CC(=O)Nc1ccc(C=NNC(N)=S)cc1
not listed: [6] | [8] | [9]
inactive: all other assays above

CCOC(=O)c1ccc(OCCN2C[C@H](O)[C@@H](O)[C@H](O)[C@H]2CO)cc1
inactive: [1] | [2] | [7]

CCCCCOC(=O)CCCC
inactive: [1] | [2] | [7]

NNCCc1ccccc1
active: [4] 74.1 µM
inactive: [1] | [2] | [7] | [3] | [4] | [5] | [8] | [6]

CCOC(=O)c1c(C)n(C)c2ccc(O)cc12
not listed: [6] | [8] | [9]
inactive: all other assays above
